Measured values taken from PubChem BioAssay (Tox21).
Records with an inconclusive call do not appear. Entries that show only a call come without a potency. Calls of active or inactive are those of the source. Unless noted, calls follow the shape of the dose curve; as a rule, active = well fitted curve in the direction sought with a large enough effect in the repeat runs; inconclusive = weak or mixed curves; inactive = no such curve, though single readings can be large; an effect the other way counts as inactive or inconclusive.

Tests used:
[1] = qHTS assay to identify small molecule agonists of the peroxisome proliferator-activated receptor delta (PPARd) signaling pathway - cell viability counter screen (AID 743211); also: nearly all actives have a fitted effect of over 55% in size; also: potency is read from the fitted curve at half-maximal effect
Method in brief: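 In the same wells used for beta-lactamase reporter measurement, cytotoxicity is scored by CellTiter-Glo. HEK293H PPARd-bla cells receive compound for 17 h at 37C following a 5 h settling period.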

[2] = qHTS assay to identify small molecule antagonists of the peroxisome proliferator-activated receptor delta (PPARd) signaling pathway - cell viability counter screen (AID 743213); also: nearly all actives have a fitted effect of over 50% in size; also: potency is read from the fitted curve at half-maximal effect
Method in brief: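 Agonist-stimulated (L165041, 300 nM final) HEK293H PPARd UAS-bla cells are exposed to compounds for 17 h at 37 C, and ATP-based luminescence (CellTiter-Glo) from the same wells reports cytotoxicity.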

[3] = qHTS assay to identify small molecule agonists of the farnesoid-X-receptor (FXR) signaling pathway - cell viability counter screen (AID 743218); also: nearly all actives have a fitted effect of over 45% in size; also: potency is read from the fitted curve at half-maximal effect
Method in brief: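 Viability counter screen in the same wells: CellTiter-Glo luminescence, 30 min room-temperature incubation, measured after the beta-lactamase read. Cells were GeneBLAzer FXR-UAS-bla HEK 293T, compound-treated 16 h at 37C.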

[4] = target: Peroxisome proliferator-activated receptor delta (Homo sapiens) (UniProt Q03181); assay: qHTS assay to identify small molecule antagonists of the peroxisome proliferator-activated receptor delta (PPARd) signaling pathway (AID 743215; active = well fitted inhibition curve with a large enough effect in the signal ratio in the repeat runs, not every such curve was filed as active; the % refers to the signal ratio; also: series mostly up to about 62 µM)
Method in brief: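 Agonist L165041 (300 nM final) added with compound to PPARd-bla HEK293H UAS-bla reporter cells; 17 h incubation at 37 C. Read-out: LiveBLAzer FRET substrate, 2 h at room temperature, fluorescence intensity.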

[5] = target: Bile acid receptor (Homo sapiens) (UniProt Q96RI1); assay: qHTS assay to identify small molecule agonists of the farnesoid-X-receptor (FXR) signaling pathway (AID 743220; active = well fitted activation curve with a large enough effect in the signal ratio in the repeat runs, not every such curve was filed as active; the % refers to the signal ratio)
Method in brief: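 FXR-UAS-bla HEK 293T cells carrying a UAS-driven beta-lactamase reporter were plated for 5 h at 37C/5% CO2, then exposed to DMSO-dissolved Tox21 10K compounds for 16 h at 37C. A LiveBLAzer B/G FRET substrate was loaded for 2 h at room temperature before fluorescence reading.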

[6] = qHTS assay to identify small molecule antagonists of the farnesoid-X-receptor (FXR) signaling pathway - cell viability counter screen (AID 743221; active = well fitted cell-killing curve with a large enough effect in the repeat runs, not every such curve was filed as active; also: nearly all actives have a fitted effect of over 50% in size)
Method in brief: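 Here viability was scored by luminescence after CellTiter-Glo addition to wells already read for beta-lactamase. Prior treatment: compound plus CDCA (50 uM final), 16 h, 37 C, HEK 293T FXR-bla cells.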

[7] = target: Vitamin D3 receptor (Homo sapiens) (UniProt P11473); assay: qHTS assay to identify small molecule antagonists of the vitamin D receptor (VDR) signaling pathway (AID 743223; active = well fitted inhibition curve with a large enough effect in the signal ratio in the repeat runs, not every such curve was filed as active; the % refers to the signal ratio)
Method in brief: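 Inhibition of agonist-driven VDR signalling is scored in VDR-bla cells: 3 nM final 1alpha,25-dihydroxyvitamin D3 plus compound, 16 h at 37C, then beta-lactamase detection by FRET substrate fluorescence after 2 h.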

[8] = target: Bile acid receptor (Homo sapiens) (UniProt Q96RI1); assay: qHTS assay to identify small molecule antagonists of the farnesoid-X-receptor (FXR) signaling pathway (AID 743217; active = well fitted inhibition curve with a large enough effect in the signal ratio in the repeat runs, not every such curve was filed as active; the % refers to the signal ratio)
Method in brief: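 Antagonist mode: chenodeoxycholic acid at 50 uM final stimulates a UAS-driven beta-lactamase reporter in HEK 293T FXR-bla cells during 16 h, 37C compound exposure. Read-out is FRET substrate fluorescence after 2 h at room temperature.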

[9] = target: Peroxisome proliferator-activated receptor delta (Homo sapiens) (UniProt Q03181); assay: qHTS assay to identify small molecule agonists of the peroxisome proliferator-activated receptor delta (PPARd) signaling pathway (AID 743212; calls by dose curve;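 also: HEK293H cells with PPARd UAS beta-lactamase reporter GeneBLAzer system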)
Method in brief: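 Beta-lactamase reporter read by fluorescence (LiveBLAzer B/G FRET, 2 h, room temperature). Test agents, in DMSO, incubated at 37 C with PPARd-bla HEK293H cells.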

[10] = target: Vitamin D3 receptor (Homo sapiens) (UniProt P11473); assay: qHTS assay to identify small molecule agonists of the vitamin D receptor (VDR) signaling pathway (AID 743222; calls by dose curve)
Method in brief: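 Agonist mode, beta-lactamase reporter: fluorescence from LiveBLAzer B/G FRET substrate (2 h, room temperature) read after 16 h compound treatment at 37 C of VDR-bla cells, which were pre-incubated 4 h after seeding.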

Sequence of Bile acid receptor (Homo sapiens) (Q96RI1 whole entry, looked up): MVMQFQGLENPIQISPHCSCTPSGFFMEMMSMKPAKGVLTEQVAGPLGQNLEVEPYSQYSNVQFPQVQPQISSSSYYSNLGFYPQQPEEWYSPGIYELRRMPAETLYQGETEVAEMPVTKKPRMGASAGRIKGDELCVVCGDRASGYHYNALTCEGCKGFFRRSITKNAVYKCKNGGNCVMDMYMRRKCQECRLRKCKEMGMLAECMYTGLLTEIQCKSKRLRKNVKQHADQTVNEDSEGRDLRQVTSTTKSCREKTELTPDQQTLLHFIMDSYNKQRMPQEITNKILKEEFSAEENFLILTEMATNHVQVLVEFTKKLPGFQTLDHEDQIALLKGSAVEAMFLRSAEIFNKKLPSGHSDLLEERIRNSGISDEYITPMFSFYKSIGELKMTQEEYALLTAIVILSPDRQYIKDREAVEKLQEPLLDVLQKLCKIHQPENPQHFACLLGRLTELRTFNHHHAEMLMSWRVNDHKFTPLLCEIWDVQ
Sequence of Vitamin D3 receptor (Homo sapiens) (P11473 whole entry, looked up): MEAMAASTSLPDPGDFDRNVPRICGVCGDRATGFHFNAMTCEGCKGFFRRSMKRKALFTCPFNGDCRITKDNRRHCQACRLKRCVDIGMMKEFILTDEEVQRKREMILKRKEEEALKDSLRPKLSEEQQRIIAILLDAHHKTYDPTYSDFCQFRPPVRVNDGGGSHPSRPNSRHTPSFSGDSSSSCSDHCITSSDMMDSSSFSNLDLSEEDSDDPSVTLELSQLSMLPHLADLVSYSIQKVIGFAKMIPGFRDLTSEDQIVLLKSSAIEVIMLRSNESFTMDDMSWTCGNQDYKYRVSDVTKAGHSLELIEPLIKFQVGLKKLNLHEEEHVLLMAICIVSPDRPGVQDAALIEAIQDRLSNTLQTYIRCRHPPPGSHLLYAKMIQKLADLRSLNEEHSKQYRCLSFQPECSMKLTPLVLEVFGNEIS
Sequence of Peroxisome proliferator-activated receptor delta (Homo sapiens) (Q03181 whole entry, looked up): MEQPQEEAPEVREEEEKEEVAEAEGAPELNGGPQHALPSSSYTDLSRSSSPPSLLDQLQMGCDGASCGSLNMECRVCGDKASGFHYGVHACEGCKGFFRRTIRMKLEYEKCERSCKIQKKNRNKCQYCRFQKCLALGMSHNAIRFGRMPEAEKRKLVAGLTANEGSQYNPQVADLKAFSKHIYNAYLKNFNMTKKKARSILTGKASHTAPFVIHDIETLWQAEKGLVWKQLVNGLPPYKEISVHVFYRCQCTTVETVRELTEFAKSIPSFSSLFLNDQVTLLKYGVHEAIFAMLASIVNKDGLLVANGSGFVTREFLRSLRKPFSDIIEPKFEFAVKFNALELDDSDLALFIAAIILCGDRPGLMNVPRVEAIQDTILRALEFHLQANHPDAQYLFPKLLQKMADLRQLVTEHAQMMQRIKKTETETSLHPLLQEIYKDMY

Row | Compound | Potency [1] | Potency [2] | Potency [3] | Potency [4] | Potency [5] | Potency [6] | outcome [7] | Potency [8] | Potency [9] | outcome [10]
1 | CNC(=O)N(c1ccccc1)c1ccccc1 | inactive | inactive | inactive |  |  |  |  |  |  | 
2 | Cc1nccn1-c1ccc(Sc2cccc(C3(C(N)=O)CCOCC3)c2)cc1 | inactive | inactive |  | inactive | inactive | inactive |  |  |  | 
3 | CN(C)C(=O)Nc1ccc(Oc2ccc(Cl)cc2)cc1 | inactive | inactive | inactive |  |  | inactive | inactive |  |  | 
4 | N#C/C(=C1\SCC(c2ccccc2Cl)S1)n1ccnc1 (stereo not given) | inactive | inactive | inactive | inactive |  | inactive |  |  |  | 
5 | O=C(c1ccc(O)cc1)c1ccc(Cl)cc1 | inactive | inactive | inactive |  | inactive | inactive |  | inactive |  | 
6 | CCOCCn1c(C2CCN(CCc3ccc(C(C)(C)C(=O)O)cc3)CC2)nc2ccccc21 | inactive |  | inactive |  | inactive | inactive | inactive | inactive | inactive | inactive
7 | CCOC(=O)c1ccccc1C | inactive | inactive |  |  | inactive |  |  | inactive |  | 
8 | C[N+]1(C)CCC(=C(c2ccccc2)c2ccccc2)CC1 | inactive | inactive | inactive |  | inactive | inactive | inactive | inactive |  | inactive
9 | CCc1c2c(nc3ccc(OC(=O)N4CCC(N5CCCCC5)CC4)cc13)-c1cc3c(c(=O)n1C2)COC(=O)[C@]3(O)CC | inactive |  | inactive |  | inactive | inactive |  |  | inactive | 
10 | CCN(Cc1cccc(S(=O)(=O)O)c1)c1ccc(C(=C2C=CC(=[N+](CC)Cc3cccc(S(=O)(=O)[O-])c3)C=C2)c2ccccc2)cc1 | inactive | inactive | inactive |  |  |  |  |  |  | 
11 | CN1CCN(CCCN2c3ccccc3Sc3ccc(S(=O)(=O)N(C)C)cc32)CC1 | 26.6 µM (active) | 26.6 µM (active) | 29.8 µM (active) |  |  |  |  |  |  | 
12 | NC(=O)Cn1c(=O)cc(CCN2CCN(c3nccc4sccc34)CC2)c2ccc(F)cc21 | inactive | inactive | inactive | inactive | inactive | inactive | inactive |  |  | 
13 | O=C(O)c1cccnc1C(=O)O | inactive | inactive | inactive |  |  | inactive |  |  |  | 
14 | COc1ccccc1N=Nc1c(S(=O)(=O)O)cc2cc(S(=O)(=O)O)cc(NC(C)=O)c2c1O | inactive | inactive | inactive |  |  | inactive | inactive |  |  | inactive
15 | C/C=C(\C)C(=O)OCCC(C)CCC=C(C)C (stereo not given) | inactive | inactive | inactive |  | inactive | inactive | inactive | inactive |  | inactive
16 | O=[N+]([O-])c1cccc(S(=O)(=O)NCCNS(=O)(=O)c2cccc([N+](=O)[O-])c2)c1 | inactive |  | inactive |  | inactive |  | inactive | inactive | inactive | inactive
17 | Nc1ccc(S(=O)(=O)O)cc1 | inactive | inactive | inactive |  | inactive |  | inactive | inactive |  | inactive
18 | CC1=C(/C=C/C(C)=C\C=C\C(C)=C\C(=O)O)C(C)(C)CCC1 | inactive | inactive | inactive |  |  | inactive | inactive |  |  | inactive

Row | Compound | Potency [1] | Potency [2] | Potency [3] | Potency [4] | Potency [5] | Potency [6] | outcome [7] | Potency [8] | Potency [9] | outcome [10]
19 | O=C(N/N=C/c1ccc([N+](=O)[O-])o1)c1ccc(O)cc1 | inactive | inactive | inactive |  |  | inactive |  |  |  | 
20 | O=c1[nH]c2ccc(S(=O)CCN3CCC(Cc4ccc(F)cc4)CC3)cc2o1 (stereo not given) | inactive | inactive |  | inactive |  | inactive |  |  |  | 
21 | CCC(C(=O)OCCOCCN(CC)CC)c1ccccc1 (stereo not given) | inactive | inactive | inactive |  | inactive |  | inactive | inactive |  | 
22 | COCCOC | inactive | inactive | inactive |  | inactive | inactive | inactive | inactive |  | inactive
23 | CCCCN(CCCC)CCCOC(=O)c1ccc(N)cc1 | inactive | inactive | inactive |  |  | inactive |  | inactive |  | 
24 | N#C/C(=C1/SC[C@@H](c2ccc(Cl)cc2Cl)S1)n1ccnc1 | inactive | inactive | inactive |  |  | inactive |  |  |  | 
25 | CC[C@H](NC(=O)c1cc(F)ccc1NS(=O)(=O)c1cccc2cccnc12)c1ccccc1 | inactive |  | inactive |  | inactive | inactive | inactive |  | inactive | 
26 | C=C(C)C(=O)OCCOC(=O)CC(C)=O | inactive |  | inactive |  | inactive | inactive |  | inactive | inactive | inactive
27 | COc1ccc(CCC(=O)c2c(O)cc(O[C@@H]3O[C@H](CO)[C@@H](O)[C@H](O)[C@H]3O[C@@H]3O[C@@H](C)[C@H](O)[C@@H](O)[C@H]3O)cc2O)cc1O | inactive | inactive | inactive |  |  | inactive | inactive |  |  | inactive
28 | CCCCC/C(=C\c1ccccc1)CO | inactive |  | inactive |  | inactive | inactive | inactive | inactive | inactive | inactive
29 | Cc1cc(OI)c(C(C)C)cc1-c1cc(C(C)C)c(OI)cc1C | inactive | inactive | inactive |  |  |  |  | inactive |  | 
30 | CCCOc1ccc(S(=O)(=O)N2CCN(CC)CC2)cc1-c1nc2c(CC)n(Cc3ccccn3)nc2c(=O)[nH]1 | inactive | inactive | inactive |  | inactive | inactive |  | inactive |  | 
31 | Cn1c(=O)c2c(ncn2CC(=O)O)n(C)c1=O | inactive | inactive | inactive |  |  | inactive | inactive |  |  | 
32 | CCC(=O)Oc1ccc(/C(CC)=C(\CC)c2ccc(OC(=O)CC)cc2)cc1 | 54.9 µM (active) |  |  |  |  | inactive | inactive |  | inactive | 
33 | CCCCCCCCCCOS(=O)(=O)O | inactive | inactive |  |  | inactive | inactive | inactive | inactive |  | 
34 | C/C=C/C=C/CCCCCCCO | inactive |  | inactive |  | inactive | inactive |  | inactive | inactive | 
35 | Cc1oc(C)c(C(=O)Nc2ccccc2)c1C | inactive |  | inactive |  |  |  | inactive |  | inactive | inactive
36 | COC(=O)c1cc(Cl)ccc1NS(=O)(=O)C(F)(F)F | inactive | inactive | inactive |  | inactive | inactive |  | inactive |  | 
